Source: PubChem
DAX1 inh-1: blocks DAX1 repression of SF-1 activated StAR promoter. 1.1% of 370,000 active. inhibition, % at 6.8 µM. HEK293T StAR-luciferase reporter, SF-1/DAX-1 repression relief. AID 652010;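 active = inhibition above the mean over all tested compounds plus 3 SD, cut at about 3.6% in these data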;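 note: 0% = DAX-1 cells with DMSO and 100% = cells lacking DAX-1 with DMSO; higher inhibition means more luminescence from relief of DAX-1 repression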
hcDAF-12 act: activates DAF-12 receptor from parasite H. contortus | activation, % at 6.8 µM | 1.4% of 370,000 active | HEK293 hcDAF-12 lit1-tk-luc reporter, luminescence; 0% DMSO, 100% Δ7-dafachronic acid | AID 652067;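 active = activation above the mean of all tested compounds plus 3 SD, cut at about 5.5% in these data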;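 note: 100% = response to 3 µM Δ7-dafachronic acid high control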
hgDAF12 agonist: hgDAF-12 agonism, primary luciferase screen; HEK293 GAL4-hgDAF12 UAS-luciferase reporter, agonist luminescence; normalized to butyrate control; activation, % at 6.8 µM; 1.8% of 370,000 active;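 active = activation above a cutoff set at the mean of all screened compounds plus 3 SD, cut at about 10% in these data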;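 note: 0% = DMSO wells and 100% = sodium butyrate wells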
ssDAF-12 act: activates DAF-12 receptor from parasite S. stercoralis | HEK293 ssDAF-12/GRIP1 lit1-tk-luc reporter, luminescence; % of 3 µM dafachronic acid response | activation, % at 6.8 µM | 1% of 370,000 active;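 active = activation above the mean over all tested compounds plus 3 SD, cut at about 0.9% in these data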;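 note: 0% = DMSO-only wells and 100% = 3 µM delta7-dafachronic acid wells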
DAX1 inh-2: NR0B1 (DAX1) inhibition; P51843; HEK293 Gal4-DAX1 luciferase reporter, luminescence; inhibition, % at 6.75 µM; 0.99% of 340,000 active; AID 504766;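 active = inhibition above the mean over all tested compounds plus 3 SD, cut at about 4.2% in these data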;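 note: 0% = DAX1-transfected cells with DMSO and 100% = empty-vector control cells with DMSO; inhibition shows as a rise in luminescence from relieved DAX1 repression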
Target sequence (P51843 207-470 limits assumed): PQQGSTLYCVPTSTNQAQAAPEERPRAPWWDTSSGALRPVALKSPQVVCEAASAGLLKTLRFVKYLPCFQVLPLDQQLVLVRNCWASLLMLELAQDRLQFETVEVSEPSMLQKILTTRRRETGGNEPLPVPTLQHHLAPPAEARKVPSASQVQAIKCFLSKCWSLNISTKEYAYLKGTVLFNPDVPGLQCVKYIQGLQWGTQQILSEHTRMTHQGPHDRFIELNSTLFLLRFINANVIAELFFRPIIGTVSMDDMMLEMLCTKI
SMARCA2 act: activators of SMARCA2 function; activation, % at 9.1 µM; 1% of 370,000 active; MG213 cells, MMTV-luciferase reporter, dexamethasone, overnight; in the data active = activation above about 7.8%;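 note: 0% = vehicle wells and 100% = reference activator wells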
An asterisk follows results filed as active; nt = not tested or not shown. A selection: hits, their analogues and other compounds. The true share with any hit is near 4.8%.

SMILES | DAX1 inh-1 | hcDAF-12 act | hgDAF12 agonist | ssDAF-12 act | DAX1 inh-2 | SMARCA2 act
COc1cccc(CC(=O)OCC(=O)Nc2c(C)nn(-c3ccccc3)c2C)c1 | 0.3 | -0.9 | 6.6 | -1.0 | 7.0* | 1.3
COc1cc(Cl)ccc1OCc1cc(C(=O)N(C)CC2CCCCO2)no1 (centres undefined) | 0.3 | 1.6 | 12.1* | -1.0 | 1.4 | 5.8
N#C/C(=N\Nc1ccccc1F)C(=N)N1CCCCC1 | 2.7 | 5.1 | 11.1* | 0.2 | 2.1 | 0.1
O=C(C1CCCCC1)N(CCN1CCCC1)c1nc2ccccc2s1 | 0.6 | 1.8 | 6.4 | -0.6 | 0.6 | 1.2
Cc1cccc(N2CCN(C(=S)c3ccccc3)CC2)c1 | 0.3 | 0.3 | 1.2 | -0.8 | -1.8 | 0.3
Cc1nc2ncccn2c1-c1csc(Nc2ccccc2)n1 | -0.6 | -2.0 | 3.0 | -2.1 | 0.2 | -4.1
CCCCOC(=O)Nc1ccc(C(N)=O)cc1 | 0.9 | 0.3 | 9.4 | -0.5 | 4.3* | 3.7
Cn1cc(Br)c(C(=O)NNC(=O)c2ccccc2)n1 | -0.2 | -1.7 | -0.3 | -1.7 | 0.0 | -1.6
COc1ccc2[nH]cc(C(=O)CN3CCC(C)CC3)c2c1 | 1.2 | 3.4 | 7.1 | 1.3* | 2.7 | 3.8
CC(C)(C)c1cc(NC(=O)c2cccc([N+](=O)[O-])c2)no1 | nt | nt | nt | nt | 1.1 | nt
O=C(O)/C=C/C(=O)Nc1ccc(-c2ccccc2)cc1 | 0.8 | 0.2 | 11.4* | -1.1 | -3.2 | 2.1
Cc1ccc(N2CCN(C(=O)C(=O)c3cccc(Br)c3)CC2)cc1 | 0.9 | 1.6 | 3.4 | -0.2 | nt | -1.5
COc1ccc2nc(N/C(N)=N/S(C)(=O)=O)nc(C)c2c1 | 0.4 | -0.8 | 1.5 | -0.2 | 4.6* | -0.1
CC(=O)N1N=C(c2cccs2)CC1c1ccco1 (centres undefined) | 0.2 | 0.3 | -3.3 | -1.1 | -0.9 | -0.3
N#C/C(=N\Nc1ccc([N+](=O)[O-])cc1)C(N)=S | -0.9 | -0.1 | 2.9 | -1.5 | 0.6 | -2.4
CCN(Cc1ccncc1)C(=O)C(CO)c1ccccc1 (centres undefined) | 1.2 | -2.7 | 11.5* | -0.8 | -1.3 | -1.0
COc1cccc(C(=O)Nc2cccc(-c3nnc(-c4ccccc4)o3)c2)c1 | -0.6 | 0.5 | 0.5 | -1.8 | 2.5 | -1.1
O=C(NCC1CCCCC1)c1ccc(F)cc1Cl | 0.6 | 1.4 | 3.5 | -0.2 | 7.4* | 2.3
COc1cc2ccc(=O)oc2cc1O | 0.5 | -1.2 | -4.2 | -1.6 | 5.1* | -1.5
CCOC(=O)c1sc(=NC(=O)c2ccc(OC(C)C)cc2)n(C)c1C | 1.5 | 1.4 | 0.7 | -1.7 | 0.4 | 0.0
CN1CCN(C(N)=NC(=O)c2ccccc2)CC1 | 0.8 | -0.8 | 1.2 | 0.6 | 0.0 | 2.4
COc1ccc(Nc2nc3ccc(OC)cc3s2)cc1 | 1.2 | 0.1 | 12.1* | -1.2 | 1.1 | 3.1
CCOC(=O)c1c(/N=C/C2C(=O)CCCC2=O)sc(C)c1C | -0.2 | -1.3 | 0.5 | -0.2 | 1.1 | 0.5
Cc1c(Cl)cccc1NC(=S)N(CCCN1CCOCC1)Cc1ccco1 | 0.2 | 1.0 | -0.6 | -1.4 | -1.2 | -0.8
CCCCOc1ccc(-c2nnc(-c3ccncc3)o2)cc1 | 0.8 | 0.9 | 7.5 | -0.5 | 0.3 | 0.4
SMILES | DAX1 inh-1 | hcDAF-12 act | hgDAF12 agonist | ssDAF-12 act | DAX1 inh-2 | SMARCA2 act
CCOC(=O)c1ccc(NC(=O)N2CCN(C(=O)c3ccco3)CC2)cc1 | -0.6 | 0.0 | -0.8 | -0.6 | -0.5 | 1.6
Cc1cccc(NC(=S)N/N=C/c2c[nH]c3ccccc23)c1 | -0.5 | 0.4 | 14.3* | -0.3 | -1.2 | -1.9
CCN(CC)C(=N)/C(C#N)=N/Nc1ccc(C)cc1 | 2.2 | 5.1 | 8.7 | -0.1 | 7.1* | -3.5
O=C(Nc1ccc([N+](=O)[O-])cc1)c1ccccc1F | 2.0 | 1.9 | 11.6* | -0.7 | 2.0 | 4.2
CC1CCN(c2oc(-c3ccc(F)cc3)nc2C#N)CC1 | 0.2 | -2.1 | 3.9 | -1.0 | 0.1 | 7.8*
O=C(COc1cc2oc(=O)c3c(c2cc1Cl)CCCC3)N1C[C@H]2C[C@@H](C1)c1cccc(=O)n1C2 | -0.9 | 0.2 | 0.6 | -1.8 | 5.7* | -0.5
O=C(NCc1ccc(F)cc1)c1c2c(nc3ccccc13)CCN(Cc1ccccc1)C2 | 0.0 | 3.8 | -1.8 | -1.0 | 4.8* | -0.2
CCN1CCN(Cc2c(O)ccc3c(=O)c(-c4ccc(OC)c(OC)c4)c(C)oc23)CC1 | -0.5 | -1.5 | 0.7 | -1.2 | 0.6 | -1.4
COc1ccc2c(c1)CC/C2=N\OC(=O)c1ccccc1C | 0.7 | 1.5 | 9.4 | 2.1* | 2.5 | 4.8
O=C(N/N=C/c1c[nH]c2ccccc12)c1cc(Br)ccc1O | 0.2 | 5.3 | 9.9 | 1.3* | -1.1 | 4.5
CCOC(=O)c1[nH]c2c(c1C)C(=O)CC(c1ccc(F)cc1)C2 (centres undefined) | -2.7 | -1.9 | 2.9 | 1.2* | -0.9 | -1.9
O=C1CCCN1CCCNC(=S)Nc1ccc(Br)cc1Cl | 0.2 | 0.1 | -0.5 | -1.4 | -0.5 | -0.9
Cc1cccc(C(=O)Nc2c(-c3ccc(C(F)(F)F)cc3)nc3ncccn23)c1 | 0.2 | 4.5 | 2.8 | -0.1 | nt | 4.9
Cc1ccc(N=CC=C2OC(C)(C)C(C)(C)O2)cc1 | -0.1 | 5.7* | 3.8 | -1.5 | -0.7 | 1.7
COC(=O)c1cc(CSC(=N)N)ccc1OCCC(C)C | 0.6 | -0.7 | 1.1 | -1.2 | 0.8 | -1.9
COc1ccc(CSc2nnnn2-c2ccccc2)cc1 | -1.1 | -1.4 | -0.9 | -1.1 | 1.0 | 0.0
CCOc1ccc(-c2c(=O)n(OCC)c3ccccc3[n+]2[O-])cc1 | -0.2 | -0.8 | 2.3 | -0.4 | 3.1 | -1.3
CCOC(=O)C1CCN(C(=O)c2cc(COc3ccc(F)cc3F)on2)CC1 | 3.5 | 1.7 | 11.8* | 0.7 | 1.8 | 7.1
CS(=O)(=O)N1N=C(c2cccs2)CC1c1ccccc1 (centres undefined) | 0.0 | 0.2 | 1.8 | -1.7 | -1.9 | -1.8
O=C(CN1CCOc2ccccc21)NC1CC1 | 0.6 | 6.5* | 1.9 | 2.1* | 2.8 | 0.6
O=C(Nc1cccc(S(=O)(=O)NC2=NCCC2)c1)c1cc(-c2ccco2)nc2ccccc12 | -0.1 | 1.1 | -0.3 | 0.3 | 1.1 | -3.5
COc1cccc(N2CCN(C(=O)CN3C(=O)NC4(CCCC4)C3=O)CC2)c1 | -0.5 | -0.6 | -1.8 | -1.0 | 0.1 | -1.0
Cc1ccc2nc3n(c(=O)c2c1)-c1cc2ccccc2cc1C(=O)NC3Cc1ccccc1 (centres undefined) | 3.9* | 0.1 | 2.3 | -1.4 | 0.0 | 2.3
CS(=O)(=O)Nc1ccc(C2=NN(S(C)(=O)=O)C(c3ccc4nccnc4c3)C2)cc1 (centres undefined) | -0.2 | -0.9 | 2.0 | -0.5 | 0.0 | -0.3
Cc1cccc(OCC(O)Cn2c(=N)n(CCN3CCCCC3)c3ccccc32)c1 (centres undefined) | -0.1 | -0.5 | 2.2 | -1.2 | -0.1 | 7.8*
NC(N)=NS(=O)(=O)c1ccc(N/C=C\C(=O)c2ccncc2)cc1 | -0.8 | -0.9 | 1.9 | -1.4 | 6.9* | 6.4
Cc1cccc(NC(=S)NNC(=O)c2cc3c(s2)CCC(C)C3)c1C (centres undefined) | -0.2 | -1.4 | -2.6 | 20.3* | 0.2 | -2.5
